# USP17 block: human USP17-like deubiquitinase inhibition | purified USP17, Ub-rhodamine cleavage fluorescence, 3 h | inhibition, % at 50 µM | A8MUK1 | 47,000 compounds, 6.5% hits
# Target sequence (A8MUK1 whole entry, looked up): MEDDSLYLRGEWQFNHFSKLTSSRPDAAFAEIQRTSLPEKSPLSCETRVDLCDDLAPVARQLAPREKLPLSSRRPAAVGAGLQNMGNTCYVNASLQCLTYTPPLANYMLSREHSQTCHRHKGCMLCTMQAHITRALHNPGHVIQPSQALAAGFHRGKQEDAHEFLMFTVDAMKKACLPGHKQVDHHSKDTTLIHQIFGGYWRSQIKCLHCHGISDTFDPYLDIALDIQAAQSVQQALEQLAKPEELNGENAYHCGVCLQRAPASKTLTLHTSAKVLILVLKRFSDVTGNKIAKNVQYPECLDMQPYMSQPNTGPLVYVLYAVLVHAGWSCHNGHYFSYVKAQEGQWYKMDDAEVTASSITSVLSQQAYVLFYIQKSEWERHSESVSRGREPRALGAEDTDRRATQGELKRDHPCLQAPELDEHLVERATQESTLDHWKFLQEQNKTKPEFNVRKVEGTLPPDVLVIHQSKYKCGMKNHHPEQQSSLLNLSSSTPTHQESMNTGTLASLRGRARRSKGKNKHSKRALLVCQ
# USP30 block: human USP30 deubiquitinase inhibition; purified USP30, Ub-rhodamine cleavage fluorescence; 47,000 compounds, 5.3% hits; inhibition, % at 25 µM
# USP28 inh: inhibitors of human USP28 deubiquitinase; 47,000 compounds, 3% hits; inhibition, % at 25 µM; purified USP28, Ub-rhodamine cleavage fluorescence, 30 min; Q96RU2
# * hit, by the source's call; i = inactive; x = no result given. Hits are enriched below; roughly 11% of the tested compounds scored in any of these assays. No stated cut-off is given here; in the data, active means inhibition above about 30%; inactive means the rest.
SMILES,USP17 block,USP30 block,USP28 inh
CCCCCCC1CCC(O)CC(O)CC(O)CC(O)CC(O)CC(O)/C(C)=C/C=C\C=C/C=C/C=C/[C@H](O)[C@@H](C)OC1=O (some centres not stated),8,-95,-8
CN(C(=O)COc1ccccc1F)C(c1ccccc1)c1ccccc1,24,26,24
COc1ccc(OC)c(NC(=O)C2c3ccccc3C(=O)N(C3CCCC3)C2c2cccs2)c1 (configuration not stated),-1,4,-5
COc1ccc(CNC(=O)c2nc3c(s2)CCN(C(=O)c2cnc(C)cn2)CC3)cc1,7,10,11
O=C(COC(=O)c1cccnc1Nc1cccc(C(F)(F)F)c1)Nc1ccc(F)cc1,19,0,0
COc1ccccc1OCCCCn1c(C2CC(=O)N(c3ccccc3F)C2)nc2ccccc21 (configuration not stated),29,39*,9
NC(=O)c1ccccc1OCC(=O)N1CCc2ccccc21,62*,76*,51*
CC(C)NC(=O)C1CCN(c2nc3ccc(-c4cccnc4)nc3s2)CC1,10,23,22
CCN1C(=O)COc2ccc(NC(=O)c3ccc(OCc4nonc4C)cc3)cc21,22,19,70*
c1ccc(-c2nc3sc4c(NCc5cccnc5)ncnc4c3c3c2CCC3)cc1,-6,-56,-24
CCCCc1nc2sc3c(SCC(=O)NC(c4ccccc4)c4ccccc4)ncnc3c2c2c1COC(C)(C)C2,0,5,5
O=C(Nc1ccc(F)cc1)c1ccc(-c2ccc(N3CCCC3)nn2)cc1,13,1,17
O=C(O)c1ccc(NC(=O)c2ccc(-c3ccccc3)cc2)cc1,-29,-16,-5
COc1ccc2c(C(O)CN3CCN(c4ccc(F)cc4)CC3)c[nH]c2c1 (configuration not stated),-20,-40,-9
NS(=O)(=O)c1cccc(NC(=O)CCc2nc3ccccc3s2)c1,-11,-18,-6
Cc1ccc(-n2c(=O)[nH]c3c(C(N)=O)nc(-c4ccccn4)nc32)cc1,9,-79,-28
Cc1ccc(S(=O)(=O)N2CCC3(CC2)NC(=O)c2ccccc2N3)cc1C,58*,5,0
O=C(NCc1ccco1)N1CCCn2nc(-c3cccnc3)cc2C1,31*,-56,-12
COc1ccc(C(=O)Nc2ccc(-c3nc4ccccc4[nH]3)cc2)cc1S(=O)(=O)N1CCOCC1,51*,50*,10
Cc1cc(S(=O)(=O)N2CCC(C3(C)NC(=O)NC3=O)CC2)ccc1F (configuration not stated),4,9,3
CC(=O)c1ccc(NC(=O)CN2CCN(c3nc4cc(Cl)ccc4s3)CC2)cc1,29,24,-2
CCOC(=O)c1cnn(-c2ccc(C(=O)NCC(C)c3ccccc3)cc2)c1N (configuration not stated),0,12,12
COc1ccccc1-c1ccccc1CC1CN(C(=O)Cc2ccccn2)CCNC1=O (configuration not stated),-44,-122,-36
Cc1ccc2[nH]c(=O)c(-c3nc4ccc(C)cn4c3NCc3ccc(F)cc3)cc2c1,76*,2,12
Cc1ccccc1OCCC(=O)Nc1cccc(S(=O)(=O)Nc2ccccc2Cl)c1,55*,26,29
SMILES,USP17 block,USP30 block,USP28 inh
C=Cc1ccc(Cn2cccc(S(=O)(=O)N3CCCC3)c2=O)cc1,63*,-59,49*
COc1ccc(NC(=O)Nc2ccc3nc(C)sc3c2)cc1,-8,-7,5
Cc1nc(N2CCN(c3ccc(F)cc3)CC2)[nH]c(=O)c1Cc1ccccc1,0,-4,-7
CC(=O)NC(Cc1ccccc1)C(=O)NC1CCN(C(=O)Nc2ccc(F)cc2)CC1 (configuration not stated),1,13,0
C/C=C/C=C/[C@@H]1Cc2cc(O)cc(O)c2O1,97*,82*,91*
O=C([C@H]1CCCO1)N1CCCn2c(nc(Cn3ccnc3)cc2=O)C1,-5,3,-1
COc1ccc2oc(C(=O)Nc3ccc4ccccc4n3)c(C)c2c1,32*,-76,-11
NC(=O)CSc1ccc(N2CCN(c3ccc(F)cc3)CC2)nn1,10,i,3
COc1ccccc1N1CCN(C(=O)C2CC(=O)N(c3ccccc3C)C2)CC1 (configuration not stated),7,22,13
O=C(NCc1ccccc1)c1ncoc1-c1ccccc1C(=O)N1CCOCC1,-5,0,-6
CC(NC(=O)CSc1nnc2n(-c3ccccc3)c(=O)c3ccccc3n12)c1ccccc1 (configuration not stated),12,48*,10
COCCN1Cc2c(C(=O)N3CC=CC3)ncn2-c2ccccc2S1(=O)=O,-6,-20,-14
Cc1ccc(C(=O)Nc2c(C(=O)N3CCN(c4ccc(F)cc4)CC3)[nH]c3ccccc23)cc1,-5,-7,-4
O=C(Cn1cnc2ccc(Cl)cc2c1=O)N(Cc1ccccc1F)C1CC1,7,14,0
O=C(CC(c1cccc(F)c1)n1cccc1)Nc1ccc(F)c(Cl)c1 (configuration not stated),46*,36*,26
CNc1nc(C2CCCCN2S(=O)(=O)c2ccc(F)cc2)nc2c1CN(C(C)=O)CC2 (configuration not stated),-9,9,-9
O=S(=O)(c1cccc(F)c1)N1CCCn2nnc(COCC3CC3)c2C1,2,7,2
CCc1noc(-c2ccc(=O)n(CC(=O)Nc3ccccc3)c2)n1,22,38*,14
COc1cnc(-c2cccc(C(F)(F)F)c2)nc1Sc1ccccc1,9,18,8
COc1cccc(C(=O)N2Cc3ccccc3N(C)C(C)C2)c1 (configuration not stated),-4,8,-7
CCc1ccccc1N(C)C(=O)c1[nH]nc2c1CSc1ccccc1-2,8,14,12
Cc1ccc(-n2nc(C)c3nc(CCC(=O)NC4CC4)c(=O)n(C)c32)cc1,0,11,9
C=C1C=C(NCCCn2ccnc2)n2nc3nc(C)cc(C)c3c2N1,4,-1,6
Cc1ccc(S(=O)(=O)N2CCC3(CC2)OC(=O)Nc2ccccc23)cc1,9,16,0
O=C(c1cc(F)cc(F)c1)N1CCN(c2nnc3ccccn23)CC1,x,-9,-13
SMILES,USP17 block,USP30 block,USP28 inh
Cc1ccccc1-n1ncc(C(=O)Nc2cccc(C#N)c2)c1C1CC1,0,0,42*
COc1ccccc1NC(=O)CSc1nc2ccccc2n1S(=O)(=O)c1cc([N+](=O)[O-])ccc1C,-50,-44,4
O=C(Cn1c(CNC(=O)c2ccccc2)nc2ccccc21)Nc1ccc(F)cc1,88*,78*,37*
O=c1cc(Cc2ccccc2)nc2c(-c3ccccc3)c(COc3ccccc3)[nH]n12,11,40*,41*
CCc1ccc(NC(=O)CSc2nnnn2-c2cccnc2)cc1,-5,12,31*
O=C(/C=C/c1ccccc1)Nc1cnc(N2CCOCC2)nc1,-8,x,x

# Source: PubChem BioAssay (Buhrlage Lab, Dana-Farber Cancer Institute and Novartis Institutes for BioMedical Research (Cambridge, Mass))
